# Screens deposited in PubChem BioAssay by National Center for Advancing Translational Sciences (NCATS).
# ALDH1A1 block = qHTS Assay for Inhibitors of Aldehyde Dehydrogenase 1 (ALDH1A1) | Purified ALDH1A1, NADH fluorescence, propionaldehyde substrate | Potency, µM (doses to about 75.3 µM), without a hit: at the top dose activity, negative = inhibition, actives largely listed as inhibitors | 7.3% of 220,000 active | AID 1030, 2008; active = well fitted inhibition curve with a large enough effect, not every such curve was filed as active; inconclusive = small, poorly fitted or top-dose-only effect, or another doubt; inactive = no such curve, though single readings can be large or run the other way;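 also: potency is read from the fitted curve at half-maximal effect; plate controls were no enzyme wells and a reference inhibitor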
# Sfp PPTase inh = qHTS Assay for Inhibitors of Bacillus subtilis Sfp phosphopantetheinyl transferase (PPTase). Biochemical Sfp PPTase activity, qHTS. Potency, µM, inactives show largest response in the series, negative = inhibition, most hits filed as inhibitors. AID 1490, 2009. 3.5% of 310,000 active;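 also: the enzyme is Sfp with the accession as filed and its product quenches rhodamine fluorescence; potency is read from the fitted curve at half-maximal effect; 0% = enzyme reaction without inhibitor and -100% = no enzyme wells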
#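 Reaction rates are the 30-min fluorescence difference (ex 525, em 598 nm) in wells containing 15 nM Sfp, 5 uM rhodamine-CoA and 12.5 uM BHQ-2-YbbR at pH 7.6 with 10 mM MgCl2.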
# KDM4E inh = qHTS Assay for Inhibitors of Human Jumonji Domain Containing 2E (JMJD2E); AID 2147, 2009; Lysine-specific demethylase 4E (Homo sapiens), B2RXH2; JMJD2E catalytic domain, FDH-coupled NADH fluorescence (FDH is formaldehyde dehydrogenase); Potency, µM (titrated, usually from 57.1 µM), inactives show top-dose activity change, negative = inhibition, most hits filed as inhibitors; 1.6% of 230,000 active; active = well fitted inhibition curve with a large enough effect, not every such curve was filed as active; inconclusive = small, poorly fitted or top-dose-only effect, or another doubt; inactive = no such curve, though single readings can be large or run the other way;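 also: potency is read from the fitted curve at half-maximal effect; 0% = wells with enzyme and -100% = buffer wells without enzyme; nearly all actives have a fitted effect of over 50% in size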
# Target sequence (B2RXH2 1-337 limits assumed): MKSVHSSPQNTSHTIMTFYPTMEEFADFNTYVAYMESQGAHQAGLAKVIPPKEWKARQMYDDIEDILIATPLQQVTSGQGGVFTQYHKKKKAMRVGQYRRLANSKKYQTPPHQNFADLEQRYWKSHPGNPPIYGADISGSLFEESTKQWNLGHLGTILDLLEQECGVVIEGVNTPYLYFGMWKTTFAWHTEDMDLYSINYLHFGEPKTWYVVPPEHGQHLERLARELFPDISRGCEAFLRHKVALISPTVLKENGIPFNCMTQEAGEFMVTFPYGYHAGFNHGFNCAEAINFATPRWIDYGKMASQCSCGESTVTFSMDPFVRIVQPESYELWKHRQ
# miR-21 reporter = qHTS Assay for Modulators of miRNAs and/orActivators of miR-21. HeLa miR-21 FLuc reporter, luciferase, 48 h. Potency, µM (titrated, usually from 38.3 µM), for the others: at the highest dose activity change, positive = activation, actives largely listed as activators. 340,000 tested, under 10 active. AID 2288, 2010;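 also: % of control where 0% means no effect; miR-21 action dims this reporter so a rising signal means less miR-21 action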
#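 Compounds were titrated across several concentrations (up to approximately 40 uM) and incubated 48 hours with HeLa miR-21-FLuc reporter cells (miR-21 target sequence downstream of FLuc, endogenous miR-21). Readout was firefly luciferase luminescence after lytic detection reagent.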
# G9a block = qHTS Assay for Inhibitors of Histone Lysine Methyltransferase G9a. G9a H3K9 monomethylation, AlphaScreen, 2 h. Potency, µM (top dose mostly 102 µM), inactives show at the top dose activity, negative = inhibition, most hits filed as inhibitors. Histone-lysine N-methyltransferase EHMT2 (Homo sapiens), Q96KQ7. AID 504332, 2011. 8.8% of 350,000 active; also: potency is read from the fitted curve at half-maximal effect; % is scaled to controls: 0 for no effect and ±100 for the full control effect; nearly all actives have a fitted effect of over 75% in size
# Target sequence (Q96KQ7 913-1193 limits assumed): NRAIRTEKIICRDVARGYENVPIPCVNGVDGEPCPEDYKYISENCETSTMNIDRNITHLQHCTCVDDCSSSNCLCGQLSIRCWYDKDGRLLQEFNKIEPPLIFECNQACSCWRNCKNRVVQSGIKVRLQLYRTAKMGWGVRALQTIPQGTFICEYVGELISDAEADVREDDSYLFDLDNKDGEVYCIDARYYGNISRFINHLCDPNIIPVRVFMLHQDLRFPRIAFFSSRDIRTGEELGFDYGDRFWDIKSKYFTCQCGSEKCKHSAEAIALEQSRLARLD
#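 Using a bead-based AlphaScreen, monomethylated H3K9 product from 2 h room-temperature reactions (G9a 20 nM, peptide 500 nM, SAM 20 uM) was detected with 0.5 ug/mL rabbit anti-H3K9me1 antibody.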
# Lamin A splicing = qHTS Assay for Modulators of Lamin A Splicing | Potency, µM (series often up to 46.1 µM), inactives show at the highest dose ratio change, negative = inhibition, hits mostly inhibitors | AID 1487, 2009 | HeLa LMNA splicing GFP/RFP minigene ratio, 48 h | 0.01% of 200,000 active; active = well fitted inhibition curve with a large enough effect in the signal ratio, with a control signal flat, not every such curve was filed as active; inconclusive = small, poorly fitted or top-dose-only effect, or effect the other way, or a change in a side signal; the % refers to the signal ratio; also: potency is read from the fitted curve at half-maximal effect; % is scaled to controls: 0 for no effect and ±100 for the full control effect
#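 Read-out is the ratio of GFP to DsRed2 object intensity, acquired by 488 nm laser-scanning cytometry on HeLa lamin A-EGFP minigene reporter cells. Compound incubation 48 hrs at 37 °C in Opti-MEM with 2% FBS; DMSO 0.5% final.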
# Active calls of the source: *; ? = inconclusive; . = no result given; ! = not active in a repeat; [ ] = remark or other dose. The list is not random: actives were taken first. Their share in the collection is about 13%. Unless noted, calls follow the shape of the dose curve; as a rule, active = well fitted curve in the direction sought with a large enough effect; inconclusive = small, poorly fitted or top-dose-only effect, or another doubt; inactive = no such curve, though single readings can be large; an effect the other way counts as inactive or inconclusive.
SMILES,ALDH1A1 block,Sfp PPTase inh,KDM4E inh,miR-21 reporter,G9a block,Lamin A splicing
c1ccc(CNc2cncnc2)cc1,.,-1%,.,-2%,.,.
OCCNc1nc(N2CCN(c3ccccc3)CC2)nc2ccccc12,.,3%,.,-6%,79µM*,.
COc1ccc(C(=O)CN2C(=O)c3ccccc3S2(=O)=O)cc1,.,19%,3%,?,-3%,.
CCOc1cc(C=O)cc(Br)c1OCC(=O)NCCc1ccccc1,6.3µM*,-5%,-8%,-8%,8%,?
CCOC(=O)N1CCN(C(=S)NC(=O)c2ccc(F)cc2)CC1,-3%,2%,0%,-2%,28µM*,42%[46 µM]
O=C(NC1CCCC1)[C@@H]1CSC2c3ccccc3C(=O)N21 (stereo not given in full),.,5%,.,-12%,10%,.
CC(=O)Oc1ccccc1C(=O)NC(C)CCc1ccccc1 (stereo not given),.,1%,.,2%,.,.
CCC1(c2ccc(Cl)cc2)NC(=O)N(CC(=O)NC2CCCC(C)C2C)C1=O (stereo not given),.,.,.,.,-34%,.
CCOc1ccc(NC(=O)CCS(=O)(=O)c2cccc3nonc23)cc1,.,.,.,-1%,-7%[59 µM],.
CCc1cccc(NC(=O)CN2CCCN(Cc3cccc(C)c3)S2(=O)=O)c1,.,.,.,0%,1%[12.7 µM],?
Cc1cc(CNC(=O)CC2C(=O)NCCN2Cc2ccccc2)nn1C (stereo not given),.,6%,.,0%,45µM*,.
O=C1OC(c2ccccc2)=N/C1=C\C=C\c1ccco1,?,40µM*,-13%,5%,.,?
C=CCn1c(SC2CCOC2=O)nc2sc(C)c(C)c2c1=O (stereo not given),2%,1%,2%,-8%,3%[59 µM],-1%
O=C(O)c1cccc(NC(=O)c2ccc3c(c2)C(=O)N(Cc2ccco2)C3=O)c1,?,-28%,5%,9%,.,12%[46 µM]
CCn1c2ccccc2c2cc(/C=N/NC(=O)c3ccccc3)ccc21,?,27%,?,17%,8%,?
COc1ccccc1CNCc1cc(OC)c(OC)c(OC)c1,-8%,-10%,?,-2%,7.9µM*,.
CC(C)Nc1nc(Cl)nc(N(C#N)CN2C(=O)c3ccccc3C2=O)n1,?,-11%,4%,0%,28µM*,7%
C=CCSc1ccccc1C(=O)Nc1ncn[nH]1,.,-5%,.,1%,.,.
Cc1cc(C)cc(NC(=O)N2CCC(N3CCCCC3)CC2)c1,.,.,.,-2%,1%[59 µM],.
Cc1nc2ccc(NS(=O)(=O)c3ccc(Br)cc3)cc2s1,.,.,.,.,5%[12.7 µM],.
O=C(COCc1cc(-c2ccco2)on1)Nc1cc(Cl)ccc1O,.,.,.,25%,-31%[59 µM],-7%[46 µM]
COc1cccc2c1cc1c(=O)n(CC(=O)NCCCN3CCCCC3)nc(C)n12,.,1%,.,1%,.,.
CCc1ccc(C2=CSC3=NCCN23)cc1,.,3%,.,1%,-15%,.
CC(=O)N1CCc2cc(Br)cc(S(=O)(=O)CCC(=O)N3CCN(c4ccccc4Cl)CC3)c21,.,.,.,5%,13%[59 µM],.
Cn1c(-c2sc3cc(C(F)(F)F)cnc3c2-c2cccnc2)n[nH]c1=S,?,-29%,-20%,-6%,3.5µM*,3%
SMILES,ALDH1A1 block,Sfp PPTase inh,KDM4E inh,miR-21 reporter,G9a block,Lamin A splicing
Cc1cc2cc(C(c3nnnn3C3CCCC3)N(Cc3cccnc3)Cc3ccco3)c(=O)[nH]c2cc1C (stereo not given),14µM*,56µM*,-8%,0%,?,4%
CSc1nc2ccc(NC(=O)C3=NN(c4ccccc4)C(=O)CC3)cc2s1,?,-5%,-27%,-6%,45µM*,-27%[46 µM]
COc1ccc(NC(=O)CN2C(=O)NC3(CC(C)CC(C)(C)C3)C2=O)cc1S(=O)(=O)N1CCCCC1 (stereo not given),.,.,.,.,16µM*,.
CCSc1ncc(/C=N/Nc2ccccc2)n1C,?,-1%,2%,-23%,11µM*,?
CCOC(=O)N1CCN(S(=O)(=O)CCNC(=O)c2ccccc2)CC1,.,.,.,.,-28%,.
NS(=O)(=O)c1ccc(CCNC(=O)Cc2cccs2)cc1,.,22%,.,-3%,16%[0.501 µM],.
CNc1ncnc2c1ncn2[C@H]1C[C@H](OP(=O)(O)O)[C@@H](COP(=O)(O)O)O1,7%,.,-11%,.,20µM*!,-19%
CCCCN(CC)CCOc1cccc2ccccc12,-1%,?,.,.,39%[59 µM],.
CCN1/C(=C/C=C/c2oc3ccc(-c4ccccc4)cc3[n+]2CC)Oc2ccc(-c3ccccc3)cc21,?,11µM*,7.9µM*,?,.,.
Cc1ccc(Cl)cc1NC(=S)N(C)N,13%,?,?,1%,.,.
CCCC(C(=O)O)N1C(=O)/C(=C2\C(=O)N(C)c3ccccc32)SC1=S (stereo not given),-12%,-6%,-2%,0%,20µM*,-5%
CCOC(=O)CSC1=C(C#N)C(c2ccccc2)C(C(C)=O)=C(C)N1 (stereo not given),32µM*,79µM*,-2%,-12%,-3%[0.501 µM],14%[0.0737 µM]
O=C(Cc1ccccc1)Nc1c(C(=O)Nc2ccccc2F)oc2ccccc12,.,.,.,-8%,4%[59 µM],.
C(=N\Nc1nc(-c2ccccc2)cs1)/c1ccncc1,?,?,-13%,-56%,50µM*,-13%[46 µM]
Cc1nc(C)c(-c2csc(NCc3ccccc3)n2)s1,?,56µM*,1%,-22%,50µM*,?
COc1ccc(C(C)=O)cc1COC(=O)c1c(C)noc1C,22µM*,1%,-3%,13%,18%[59 µM],2%
O=[N+]([O-])c1ccc(/C=C/C2=NN(c3ccccc3)C(c3ccco3)C2)cc1 (stereo not given),2%,40µM*,-2%,-23%,22µM*,?
O=C(CSc1ccc(-c2ccccn2)nn1)Nc1ccc(F)cc1F,.,-8%,.,0%,3.2µM*,.
COc1cc(CNCc2ccc(SC)cc2)cc(OC)c1,-2%,15%,-27%,-4%,22µM*,-10%
